For 21 molecules, outcome, max response and Potency results are on record in PubChem BioAssay (NCATS).

Records with an inconclusive call do not appear. A number with no mark means an inactive call. The source made the active and inactive calls. Calls come from the whole dose curve; as a rule, active = well fitted inhibition curve with a large enough effect; inconclusive = small, poorly fitted or top-dose-only effect; inactive = flat fitted curve, though single readings scatter.

Common to all, as to experiment: Cytotoxic Profiling of Annotated Libraries Using Quantitative High-Throughput Screening (AID 1296008); note: nearly all actives have a fitted effect of over 60% in size
Settings in all cases: Five cell lines viability, CellTiter-Glo ATP luminescence, 48-72 h; max response: stronger effect = lower value
A general note: Cellular ATP, detected with luciferase, serves as a proxy for viable cell number.

The test system of assay [1] is CRL-7250. The procedure, abridged:
(§1)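 Cells exposed to compounds for 48 or 72 hr at 37 degrees Celsius. Viability read as ATP-coupled luminescence with CellTiter-Glo after 10 min at room temperature.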

Assay [2] deals with HaCat. The essentials:
as §1

Assay [3] deals with KB-3-1. The essentials: as §1
Assay [4] deals with NIH3T3. The procedure, abridged: as §1
% is set by controls: 0 for no effect and ±100 for the full control effect; potency is the fitted concentration of half-maximal effect.

Take `CC(C)(C)C1CCN(C(=O)n2ncc(C(O)(c3ccccc3)c3ccccc3)n2)CC1`: the outcome in assay [1] was inactive. In addition, the max response is -7.63% in assay [2] and -15.2% in assay [3].

`COc1cccc(CN(C(=O)CC(C)(C)C)[C@H]2C[C@H](C(=O)N3CCNCC3)N(Cc3ccc4c(c3)OCO4)C2)c1`: the molecule was called inactive in assay [1] and in assay [3]. In addition, the max response in assay [2] was -6.86%.

On to `Cc1cccc(C#Cc2cc(F)cc(C#N)c2)n1`, for which the max response in assay [1] is -2.01%; in assay [2], -1.48%; in assay [3] it was 2.45%.

Take `COc1ccccc1C(=O)Nc1cccc(NC(=O)c2cccc(C)c2)c1`: the max response is -5.11% in assay [1], 3.09% in assay [2] and 4.14% in assay [3].

For the molecule `CC(C)C[C@H](CO)Nc1nc(S[C@@H](C)c2ccccc2)nc2nc(N)sc12`, the max response in assay [1] is 1.1%; in assay [2], -4.79%; in assay [4] it was 2.79%. The molecule was classed as inactive in assay [3].

Consider `C[C@@H]1O[C@@H](O[C@H]2[C@@H](OC(=O)[C@]34CCC(C)(C)CC3C3=CCC5[C@@]6(C)C[C@H](O)[C@H](O[C@@H]7O[C@H](CO)[C@@H](O)[C@H](O)[C@H]7O[C@@H]7OC[C@@H](O)[C@H](O)[C@H]7O)[C@@](C)(C(=O)O)C6CC[C@@]5(C)[C@]3(C)CC4)OC[C@H](O)[C@@H]2O)[C@H](O)[C@H](O)[C@H]1O[C@@H]1OC[C@@H](O)[C@H](O)[C@H]1O` (some centres not stated), for which the max response in assay [1] was 4.52%; in assay [2] it was -2.16%; in assay [4] it was 1.11%. The Potency in assay [3] was 2450 nM (active).

`COc1cc(-c2cn(C3CCc4c(F)cccc4N(CC(F)(F)F)C3=O)nn2)ccc1-n1cnc(C)c1` (configuration not stated): the max response in assay [1] is -13.5%; in assay [2], -32.4%; in assay [3] it was -16.9%.

Take `Fc1ccc(-c2nc(-c3c(F)cccc3F)[nH]c2-c2ccncc2)cc1`: the max response was -5.53% in assay [1], -17.9% in assay [2] and 3.89% in assay [3].

Regarding `C=CC(=O)N1CCCC(n2nc(-c3ccc(Oc4ccccc4)cc3)c3c(N)ncnc32)C1` (configuration not stated), the max response in assay [1] is 3.87%; in assay [3] it was -21.4%. For the same molecule, the Potency in assay [2] was 1300 nM (active).

In the case of `CCN(CCNC(=O)Nc1ccccc1Br)c1cccc(C)c1`, the max response in assay [1] is -1.67%; in assay [2], 0.35%; in assay [3], 2.25%.

Take `O=C(NCCN1CCC(n2c(=O)[nH]c3ccccc32)CC1)c1ccc2ccccc2c1`: the max response in assay [1] was 1.03%; in assay [2], -42.4%; in assay [3] it was -2.44%.

Turning to `CCCC(CCC)C(=O)NCc1ccc2c(cnn2-c2ccccc2OC)c1`, the max response was -29.2% in assay [1], 3.89% in assay [2], -13.4% in assay [3] and 0.011% in assay [4].

Turning to `COC(CCc1ccc(O)cc1)CC(=O)CCc1ccc(O)cc1` (configuration not stated), the max response in assay [1] is 3.53%; in assay [2], -18.6%. Moreover, the molecule was called inactive in assay [3].

In the case of `CC(=O)N[C@H]1[C@H](O[C@H]2CC[C@@]3(C)C(CC[C@]4(C)C3CC=C3C5CC(C)(C)CC[C@]5(C(=O)O)C(O)C[C@]34C)C2(C)C)O[C@H](CO[C@@H]2O[C@H](C)[C@H](O)[C@H](O)[C@H]2O[C@@H]2OC[C@@H](O)[C@H](O)[C@H]2O)[C@@H](O)[C@@H]1O` (some centres not stated), the max response in assay [1] was -3.47%; in assay [2], -18.2%; in assay [3] it was 3.32%.

Turning to `COc1ccc(NC(=O)c2ccc(C(=N)N(C)C)cc2)c(C(=O)Nc2ccc(Cl)cn2)c1`, the max response in assay [1] was 3.5%; in assay [2], -16.4%; in assay [3], 2.86%.

On to `O=C(Nc1ccc(-c2ccc(Cl)c(Cl)c2)cc1)C1=C(O)c2ccccc2S(=O)(=O)N1`, for which, in assay [1], the result was inactive. For the same molecule, the max response in assay [2] is -6.44%; in assay [3], -12.4%.

With `C/C(=C\Cc1c(O)c(Cl)c(C)c(C=O)c1O)CC/C=C(\C)[C@H]1CC(=O)C(C)(C)O1`, the max response is -27.3% in assay [1], -8.07% in assay [2], -27.9% in assay [3] and -17.5% in assay [4].

Take `NCCOc1cc(C(=O)Nc2cc(OCCN)c3ccccc3n2)nc(C(=O)Nc2cc(OCCN)c3ccccc3n2)c1`: the Potency in assay [1] is 7310 nM (active); in assay [2], 2630 nM (active); in assay [3], 16400 nM (active).

For the molecule `CCOC(=O)c1cnn(-c2ccccc2)c1NC(=O)c1cc2nc(-c3ccco3)cc(C(F)(F)Cl)n2n1`, the figures for the max response in assay [1], in assay [2] and in assay [3] were -4.16%, 3.78% and 6.18%, respectively.

In the case of `CCCCCc1ccc(/C=C/C(=O)Nc2cc(Cl)ccc2C(=O)O)cc1`, the results for the max response in assay [1], in assay [2] and in assay [3] were -6.38%, -35.2% and -3.71%, respectively.

As to `CN(C)[C@@H]1CCc2[nH]c3ccc(NC(=O)c4ccc(F)cc4)cc3c2C1`, the max response in assay [1] is -12.5%; in assay [2], -11.8%; in assay [3], 1.75%.
